Source: PubChem BioAssay (National Center for Advancing Translational Sciences (NCATS))
This is a sample that favours compounds with a hit; in the whole collection about 9.2% have one here.
Rab9 promoter act: activates the Rab9 promoter; Potency, µM (doses to about 9.22 µM), for the others: at the top dose activation, negative = inhibition, actives largely listed as activators; AID 485297; Huh7 Rab9 promoter-luciferase reporter, luminescence, 24 h; actives 2.8% (n = 320,000); further: % of control where 0% means no effect; nearly all actives have a fitted effect of over 60% in size
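Promoter activation is measured as luciferase luminescence in Huh7 cells stably transfected with a Rab9 promoter–luciferase construct, following 24 h compound exposure at 37 °C and 10 min reagent incubation at ambient temperature.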
ELG1 DNA repair: blocks ELG1-dependent DNA repair in HEK293T cells; HEK293T ELG1-luciferase reporter, luminescence, 16 h; DNA damage induced by 5-fluorouridine; Potency, µM (top dose mostly 46.1 µM), for inactives: top-dose activity change, negative = inhibition, actives largely listed as inhibitors; actives 2.3% (n = 330,000); further: on the % scale 0 is the no-effect control and ±100 the full control effect; nearly all actives have a fitted effect of over 55% in size
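HEK293T cells expressing luciferase-tagged ELG1 (2,000/well) received 5-Fluorouridine plus compound or DMSO for 16 hr at 37 °C. Luciferase was read by ONE-Glo luminescence after 30 min at room temperature.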
SMN2 splice up: increases expression of the SMN2 splice variant. AID 1458. actives 2.8% (n = 210,000). HEK293 SMN2-luciferase splicing reporter, luminescence, 30-36 h. Potency, µM (highest dose often 46.1 µM), for the others: at the highest dose activity change, positive = activation, hits mostly activators; further: % of control where 0% means no effect; nearly all actives have a fitted effect of over 55% in size
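HEK293 cells carry an SMN2 minigene-luciferase reporter in which exon 7 inclusion puts luciferase in frame. Cells were seeded at 2000 cells/well, attached for 10-12 hours, then exposed to compounds for 30-36 hours at 37C before ONE-Glo luminescence.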
NPC1 promoter act: activates the NPC1 promoter; Potency, µM (top dose mostly 9.22 µM), for inactives: at the top dose activation, actives largely listed as activators; Huh7 NPC1 promoter luciferase reporter, 24 h; actives 2.4% (n = 320,000); further: % of control where 0% means no effect; nearly all actives have a fitted effect of over 60% in size
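Huh7 reporter cells (NPC1 promoter driving luciferase) are dosed with compound for 24 h at 37 °C, 5% CO2; luciferase detection reagent is then added and luminescence measured after 10 min at ambient temperature.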
ELG1 genotox: inducers of genotoxicity in HEK293T ELG1-luciferase cells; HEK293T ELG1-luciferase reporter, luminescence, 16 h; Potency, µM (series often up to 46 µM), inactives show at the highest dose activity change, positive = activation, actives largely listed as activators; actives 1.3% (n = 330,000); AID 504466; further: % of control where 0% means no effect; nearly all actives have a fitted effect of over 60% in size
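ELG1-luciferase HEK293T cells, 2,000/well; compound pinned in; 16 hr, 37 °C, 5% CO2; ONE-Glo, 30 min RT; luminescence on CCD imager.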
FLuc counter: firefly luciferase modulation, counter-screen for miR-21 project | P08659 | purified FLuc, Km substrates, luminescence inhibition | Potency, µM (highest dose often 57.5 µM), inactives show at the highest dose activity change, negative = inhibition, actives largely listed as inhibitors | actives 6.9% (n = 360,000) | AID 588342;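 further: plate controls were vehicle for no effect and reference inhibitor for full effect; nearly all actives have a fitted effect of over 55% in size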
Target sequence (P08659 whole entry, looked up): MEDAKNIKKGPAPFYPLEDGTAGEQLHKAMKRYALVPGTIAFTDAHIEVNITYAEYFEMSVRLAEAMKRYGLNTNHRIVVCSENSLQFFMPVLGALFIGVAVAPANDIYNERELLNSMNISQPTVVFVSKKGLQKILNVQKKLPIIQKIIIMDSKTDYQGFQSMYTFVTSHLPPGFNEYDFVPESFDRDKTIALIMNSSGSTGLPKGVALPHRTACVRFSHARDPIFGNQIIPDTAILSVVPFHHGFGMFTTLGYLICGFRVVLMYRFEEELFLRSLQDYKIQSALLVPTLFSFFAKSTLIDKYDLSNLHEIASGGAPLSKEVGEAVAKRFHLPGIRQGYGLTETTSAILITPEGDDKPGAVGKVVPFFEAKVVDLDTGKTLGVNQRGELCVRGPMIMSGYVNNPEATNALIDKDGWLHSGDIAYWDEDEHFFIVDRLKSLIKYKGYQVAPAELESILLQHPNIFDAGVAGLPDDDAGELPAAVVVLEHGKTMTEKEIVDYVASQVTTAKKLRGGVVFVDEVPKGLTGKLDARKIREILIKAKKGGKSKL
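Purified P. pyralis luciferase, 10 nM final, with Km-level 10 uM D-luciferin and 10 uM ATP in 50 mM Tris acetate pH 7.5, 10 mM Mg acetate, 0.01% Tween-20, 0.05% BSA; 6-point qHTS titration about 60 µM downward; luminescence read.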
Numbers without * were called inactive; ? = inconclusive; / = no result shown; [ ] = dose if it differs, or a comment. The call rests on the fitted dose curve; in most records, active means well fitted curve in the direction sought with a large enough effect; inconclusive means small, poorly fitted or top-dose-only effect, or another doubt; inactive means no such curve, though single readings can be large; an effect the other way counts as inactive or inconclusive. Potency means the concentration at half of the fitted maximal effect.

SMILES	Rab9 promoter act	ELG1 DNA repair	SMN2 splice up	NPC1 promoter act	ELG1 genotox	FLuc counter
Cc1ccc(Nc2c(-c3ccccc3O)nc3ccc(Br)cn23)cc1	/	/	6.1%	/	/	-7.1%
Cc1c(N=Nc2c(-c3ccc([N+](=O)[O-])cc3)[nH]n(C(N)=S)c2=O)cccc1[N+](=O)[O-]	-33.5%	2.06µM*	-61.5%	-32.5%	-14.7%	?
COC(=O)c1cc(OC)c(OC)cc1NC(=O)c1ccco1	2.1%	23.1µM*	-12.0%	1.3%	2.6%	-6.4%
Cc1ccc(-n2nc3ccc(NC(=O)c4ccc5c(c4)OCO5)cc3n2)cc1	6.6%	16.4%	-13.2%	-0.3%	0.9%	-1.2%
COC(=O)CCS(=O)(=O)c1nc(-c2ccccc2)cc(C(F)(F)F)n1	-16.2%	?	12.6µM*	-16.4%	-21.9%	1.2%
COc1cccc(/C=N/NC(=O)CN(CCc2ccccc2)S(=O)(=O)c2ccc(NC(C)=O)cc2)c1	0.7%	23.1µM*	0.7%[1.84 µM]	-2.8%	-6.5%	-14.3%
CCN(CC)c1ccc(-c2nn3c(-c4cccnc4)nnc3s2)cc1	-20.2%	-13.0%	2.2%	-22.8%	-7.0%	21.3µM*
C=CCn1c(C)cc(C(=O)COc2nncc3ccccc23)c1C	?	?	?	1.41µM*	10.3µM*	15.1µM*
O=C1OCCC/C1=C\c1ccc2c(c1)OCO2	0.9%	4.3%	/	-5.8%	-2.8%	-11.1%
CCOc1c2ccc(C(=O)NCCc3cccs3)cc2nn1CC	3.55µM*	?	14.1µM*	?	?	23.9µM*
O=C(Nc1ccc2c(c1)CCC2)c1ccc(Cl)nc1	?	?	?	15.1%	?	12µM*
c1cncc(-c2ccc3ncnc(NCc4ccc5c(c4)OCO5)c3c2)c1	1.4%	?	/	0.7%	-4.3%	2.7%
CN(C(=O)c1ccno1)c1nnc(-c2ccccn2)s1	4.7%	?	-1.1%	12.2%	13.5%	15.1µM*
COc1ccc(-c2cccc(NC(=O)c3ccco3)c2)nn1	1.6%	?	/	2.7%	-13.7%	-17.6%
NC(=O)C1CCN(C(=O)c2ccc3nc(N4CCCCC4)sc3c2)CC1	3.16µM*	?	/	2.82µM*	?	?
CCc1ccc(/C=C2/SC(=S)N(CCC(=O)Nc3ccc(C(=O)O)cc3)C2=O)cc1	-6.0%	-3.1%	/	19.4%	-3.7%	0.849µM*
Cc1cccn2c(=O)c(/C=C(\C#N)c3nc4ccccc4n3C)c(Oc3ccc(Cl)cc3)nc12	/	/	?	/	/	-0.4%
CCS(=O)c1ccccc1C(=O)OCC(=O)Nc1ccc2ccccc2c1 (stereo unspecified)	/	-22.3%	/	/	0.5%	/
COc1ccc(NC(=O)N(C)C[C@H]2Oc3ccc(NC(=O)Nc4c(C)noc4C)cc3C(=O)N([C@H](C)CO)C[C@H]2C)cc1	/	4.8%	/	/	-0.8%	/
Cc1ccc(-c2cc3ccccc3nc2N)cc1	?	?	/	5.01µM*	?	3.01µM*
COc1cc(N/N=C/c2ccccc2O)ncn1	?	?	?	?	23.1µM*	15.1µM*
CC(=O)Nc1ccc(NC(=O)COc2ccc(Br)cc2C)cc1	-0.5%	7.1%	-12.0%	2.0%	10.9%	-0.7%
CCC1COC(c2cccn2Cc2ccccc2Cl)=N1 (stereo unspecified)	-8.5%	-0.7%	-6.4%	-4.1%	-0.1%	-4.1%
O=C(N/N=C\c1ccncc1)c1ccccc1O	-1.5%	?	24.5%	12.7%	-4.8%	9.53µM*
O=C(NC(c1cccnc1)C(F)(F)F)c1cc(COc2ccc3c(c2)CCCC3)on1 (stereo unspecified)	6.2%	?	/	-3.2%	12.0%	15.1µM*
SMILES	Rab9 promoter act	ELG1 DNA repair	SMN2 splice up	NPC1 promoter act	ELG1 genotox	FLuc counter
COc1ccccc1C(=O)Nc1ccc2c(c1)nc(CCNC(C)=O)n2C	?	?	?	?	?	15.1µM*
COc1ccc(N2C(=O)c3ccccc3NC23CCCCC3)cc1	2.51µM*	?	12.6µM*	2.82µM*	?	10.7µM*
COc1ccc(CN(C)CC(=O)NCC(=O)Nc2c(C)cccc2C)cc1	-5.0%	14.8%	/	2.1%	2.2%	/
Cc1ccc(-c2csc(NC(=O)c3ccccc3Cl)c2C(=O)O)cc1	4.5%	?	/	-4.8%	0.6%	26.9µM*
CC(C1CC1)N(Cc1ccccc1)C(=S)Nc1ccccc1Cl (stereo unspecified)	1.2%	?	-38.5%	-7.8%	-4.1%	6.2%
O=C(NC1CCCCCCC1)c1ccc2c(c1)OCO2	0.398µM*	?	5.01µM*	0.794µM*	2.06µM*	3.01µM*
Cc1ccnc2nc(C(=O)OCC(=O)NC3CCCC(C)C3C)nn12 (stereo unspecified)	0.1%	8.2%	/	-2.0%	-1.0%	-0.4%
CC(C)(C)c1ccc(-c2noc(-c3ccno3)n2)cc1	1.41µM*	?	/	1.26µM*	?	1.9µM*
COc1ccc(-c2[nH]ncc2CN(CC2CCC(=O)N2)C(C)C)cc1F (stereo unspecified)	0.7%	1.9%	/	-2.8%	0.0%	0.4%
COC(=O)c1ccccc1S(=O)(=O)N(Cc1ccco1)Cc1cc2cc(OC)ccc2[nH]c1=O	1.1%	23.1µM*	7.5%	-2.6%	-10.5%	2.7%
COc1ccc(NS(=O)(=O)c2cc(OCC(N)=O)c(C)cc2Cl)cc1	0.7%	0.3%	-10.7%	-1.6%	-2.5%	2.5%
Cc1cc(=O)c2cc(NC(=O)c3ccccc3Cl)ccc2[nH]1	9.2%	?	/	2.1%	0.7%	-1.5%
N#Cc1ccsc1NC(=O)COC(=O)c1cc(Br)ccc1O	?	?	/	16.0%	14.5%	9.53µM*
O=C(CSc1nnc(NC(=O)c2c(F)cccc2F)s1)Nc1ccccc1F	23.3%	?	/	4.0%	14.7%	?
O=C(Nc1sc2c(c1C(=O)O)CCC2)c1cccs1	28.4%	?	?	16.5%	7.7%	16.9µM*
CCNC(=O)c1ccc2nc(CCc3ccccc3)oc2c1	/	/	/	/	/	-13.1%
Cc1ccc(-c2nc(-c3ccncc3)no2)cc1	1µM*	?	/	0.891µM*	3.66µM*	1.69µM*
CCOc1ccc(-n2nnnc2SCC(=O)c2ccccc2)cc1	-2.2%	11.1%	-17.9%	24.2%	9.8%	?
Cc1nn(-c2ccccc2C(=O)O)c(=O)c2ccccc12	-1.8%	24.5%	/	-1.1%	-7.3%	-3.0%
COc1nn(-c2ccccc2)c(=O)c(Cl)c1Cl	-49.9%	?	/	-47.4%	-10.6%	0.1%
FC(F)(F)c1cc(Cl)c2nc(-c3ccccc3)cn2c1	?	?	14.1µM*	?	?	1.9µM*
CCOc1ccc(N=Cc2c(C)[nH]n(-c3nc4ccccc4[nH]3)c2=O)cc1	?	?	11.5%	25.1%	3.4%	8.49µM*
CSc1cccc(NC(=S)N2CCC(N(C)C3CCCCC3)CC2)c1	-3.2%	14.1%	-34.0%	-8.0%	0.3%	-1.1%
CCOC(=O)C1=C(Cc2ccc(C)cc2)C(=O)c2ccccc2C1=O	-12.4%	?	-98.3%	-5.5%	4.4%	13.5µM*
CCOC(=O)N1CCN(C(=O)c2ccc3nc(N4CCCCC4)sc3c2)CC1	14.2%	14.0%	14.3%	20.8%	-1.5%	-15.1%
